PubChem BioAssay

system: XIP peptide (Xip251-270); assay: compounds binding XIP fragment 251-270 – biochemical, small-molecule microarray, fluorescence 635/667 nm, 0.5 µg/mL protein, primary screen (AID 1183); conditions: fluorescence 635 nm, higher = more signal

**Q.** How did the composite z-score turn out when CC1(C)O[C@H]2OC([C@H](O)CON3C(=O)c4ccccc4C3=O)[C@H](O)[C@H]2O1 (stereo partly specified) was run?
**A.** 0.291

**Q.** With C=CC[C@@H]1C=C[C@H](ON=C2C[C@@H](O)[C@@H](O)[C@@H]3[C@@H]4C(=O)N(CC)C(=O)[C@@H]4CC[C@@H]23)[C@@H](CO)O1 as the molecule, how does the composite z-score read?
**A.** -1.06

**Q.** Which composite z-score does the source give for O=C1C2=CC[C@H]3C(=O)N(C[C@@H]4CCCO4)C(=O)[C@H]3[C@H]2[C@H](O)[C@@H]2O[C@H]12 here?
**A.** 0.39

**Q.** Which composite z-score does the source give for COc1cccc([C@H]2Oc3ccc(OC)cc3C(=NOCC[C@@H]3C=C[C@H](OC(C)=O)[C@@H](COC(C)=O)O3)[C@@H]2O)c1 here?
**A.** 0.206

**Q.** How did the composite z-score turn out when CC(C)C(=O)N[C@H]1CCCN1C(=O)C=Cc1ccccc1 was run?
**A.** -0.168

**Q.** For CC(CCC(=O)OC[C@H]1O[C@H](C#Cc2ccccc2)C=C[C@@H]1Oc1ccc(C)cc1)=NOC(C)CN1CCCc2nc(C)c(C)cc21 (stereo partly specified), which composite z-score is on record?
**A.** 0.529

**Q.** Which composite z-score does the source give for O=C1[C@H]2[C@H]3[C@H](O)[C@H](O)CC(=NOC[C@@H](O)COCc4ccco4)[C@@H]3CC[C@H]2C(=O)N1Cc1ccc2c(c1)OCO2 here?
**A.** 0.265

**Q.** How did the composite z-score turn out when C#CCCCON=C1C[C@@H](O)[C@@H](O)[C@@H]2[C@@H]3C(=O)N(CC)C(=O)[C@@H]3CC[C@H]12 was run?
**A.** -0.423

**Q.** How did the composite z-score turn out when COc1ccc(O[C@H]2C=C[C@@H](c3ccccc3)O[C@@H]2CON=C(C)CCN2CCCc3nc(C)c(C)cc32)cc1 was run?
**A.** 0.693

**Q.** COc1ccc(COC(=O)NN=C2C[C@@H](O)[C@@H](O)[C@@H]3[C@@H]4C(=O)N(c5cccc(Oc6ccccc6)c5)C(=O)[C@@H]4CC[C@H]23)cc1 was tested. Which composite z-score did it give?
**A.** -0.255

**Q.** CC(CCN1CCCc2nc(C)c(C)cc21)=NOC[C@@H](O)COCc1ccco1 was tested. Which composite z-score did it give?
**A.** 0.831

**Q.** With C#CCCCON=C1C[C@@H](O)[C@@H](O)[C@@H]2[C@@H]3C(=O)N(C4CCCCC4)C(=O)[C@@H]3CC[C@@H]12 as the molecule, how does the composite z-score read?
**A.** 0.0169

**Q.** O=C1[C@H]2[C@H]3[C@H](O)[C@H](O)CC(=NO[C@@H]4O[C@H](CO)[C@@H](O)[C@H](O)[C@H]4O)[C@@H]3CC[C@H]2C(=O)N1C[C@@H]1CCCO1 was tested. Which composite z-score did it give?
**A.** 0.385

**Q.** How did the composite z-score turn out when CC(CCN1CCCc2nc(C)c(C)cc21)=NOC[C@@H](C)[C@H](OCc1ccccc1)C(C)C was run?
**A.** 0.548

**Q.** Which composite z-score does the source give for C=CCOCC1CN2[C@@H](CC[C@@H](C)[C@@H]2c2ccc(Br)cc2)C(=O)O1 (stereo partly specified) here?
**A.** -0.104

**Q.** How did the composite z-score turn out when CC(C)=NOC(C)CN1CCCCc2nc(C)c(C)cc21 (stereo unspecified) was run?
**A.** 0.208

**Q.** For CC(=O)OC[C@H]1O[C@H](CC=NOC[C@@H](O)[C@H]2O[C@@H]3OC(C)(C)O[C@@H]3[C@H]2O)C=C[C@@H]1OC(C)=O, which composite z-score is on record?
**A.** 0.732

**Q.** How did the composite z-score turn out when C[C@@H]1CC[C@H]2C(=O)N3[C@@H](CC[C@@H](C)[C@@H]3c3ccc(Br)cc3)C(=O)N2[C@H]1c1ccc(Br)cc1 was run?
**A.** 0.335

**Q.** CC(C)(C)N1C(=O)[C@H]2[C@H]3[C@H](O)[C@H](O)CC(=NNC(=O)OCc4ccccc4)[C@H]3CC[C@H]2C1=O was tested. Which composite z-score did it give?
**A.** 0.764

**Q.** With CCOC(=O)CCN1C(=O)[C@H]2[C@H]3[C@H](O)[C@H](O)CC(=NOCC=C(C)CCC=C(C)C)[C@H]3CC[C@H]2C1=O as the molecule, how does the composite z-score read?
**A.** -0.206

**Q.** Which composite z-score does the source give for CO[C@H]1COC(=O)[C@H](CCSC)NC(=O)CC=C[C@@H](C)[C@H](OC)COC(=O)[C@@H](OCc2ccccc2)C=C[C@@H]1C here?
**A.** 0.358

**Q.** With CC(C)[C@@H](OCc1ccccc1)[C@H](C)C=NO[C@@H](C)c1cn([C@H](CO)Cc2ccccc2)nn1 as the molecule, how does the composite z-score read?
**A.** -0.0098

**Q.** With O=C(NCCC[N+]1=CC=NC1c1ccccc1)N1CCCc2nc(-c3ccc(Br)cc3)ccc21 (stereo unspecified) as the molecule, how does the composite z-score read?
**A.** 0.0388

**Q.** CCOC(=O)CCN1C(=O)[C@H]2[C@H]3[C@H](O)[C@H](O)CC(=O)[C@@H]3CC[C@H]2C1=O was tested. Which composite z-score did it give?
**A.** 0.61

**Q.** Which composite z-score does the source give for O=C1CCCC=C1C(O)c1ccc([N+](=O)[O-])cc1 (stereo unspecified) here?
**A.** 0.852

**Q.** Which composite z-score does the source give for COC(=O)[C@H](C)NC(=O)CCC1CC(OC(=O)NCCc2ccc(F)cc2)CC2(CCCC(COC(=O)NCCOc3ccccc3)O2)O1 (stereo partly specified) here?
**A.** 0.536

**Q.** How did the composite z-score turn out when CC#CCOCCC=C1c2ccccc2[C@@H](OC)[C@@H]1C was run?
**A.** 0.0938

**Q.** For Cc1ccc2[nH]c3nc(CCCn4ccnc4-c4ccccc4)nnc3c2c1, which composite z-score is on record?
**A.** 0.623

**Q.** Which composite z-score does the source give for COc1ccc(COC(=O)NN=C2C[C@@H](O)[C@@H](O)[C@@H]3[C@@H]4C(=O)N(Cc5ccc6c(c5)OCO6)C(=O)[C@@H]4CC[C@H]23)cc1 here?
**A.** 0.174

**Q.** With CCOC(=O)[C@H](Cc1ccccc1)NC(=O)CCC1CC(OC(=O)NCc2cccc3ccccc23)CC2(CCCC(COC(=O)NCc3ccc4c(c3)OCO4)O2)O1 (stereo partly specified) as the molecule, how does the composite z-score read?
**A.** 0.818

**Q.** CC(=O)OC[C@H]1O[C@H](CC=NOC(C)CN2CCCc3nc(C)c(C)cc32)C=C[C@@H]1OC(C)=O (stereo partly specified) was tested. Which composite z-score did it give?
**A.** 0.618
